Data published in PubChem BioAssay.
The source made the active and inactive calls. Unless noted, the rule behind the calls is not given here.

Columns and labels:
[1] = system: Wnt5a (protein binding on small-molecule microarray); experiment: small molecules binding Wnt5a protein – biophysical, small-molecule microarray, 635/667 nm fluorescence, primary screen (AID 1142); conditions: 635 nm fluorescence, higher = more signal;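 note: fluorescence read at 667 nm with signal to noise per printed feature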
[2] = ATP-based viability of Huh7 replicon cells – cell-based, CellTiter-Glo luminescence, basal, 48 h, cytotoxicity control for HCV replication inhibitor project, primary screen (AID 1143); conditions: higher = more signal, called active from +8 up or from −8 down;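 note: Huh7 hepatoma cells carrying a hepatitis C replication reporter with no stimulus; test concentration not given here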
[3] = Pseudomonas biofilm growth suppression – PAO1 strain, BacTiter-Glo luminescence, LB-PBS, primary screen (AID 1144); conditions: P. aeruginosa PAO1 biofilm, 12 h, higher = more signal
[4] = basal CRE-LacZ reporter activity in PC12 – cell-based, unstimulated, primary screen (AID 1145); conditions: no forskolin, luminescence, 4.5 h, higher = more signal, called active from +8 up or from −8 down
[5] = forskolin-driven CRE-LacZ activity in PC12 – cell-based, CRE-LacZ reporter, forskolin-stimulated, primary screen (AID 1146); conditions: luminescence, 4.5 h, higher = more signal, called active from +8 up or from −8 down;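 note: PC12 cells with 6xCRE LacZ reporter stimulated by forskolin 10 µM; beta-galactosidase reporter signal reflecting CREB driven transcription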
[6] = biological target: Streptavidin (Streptomyces avidinii) (UniProt P22629); experiment: compounds binding control protein streptavidin – biophysical, small-molecule microarray, 635/667 nm fluorescence, artefact control for SMM compound annotation, primary screen (AID 1147); conditions: higher = more signal;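 note: signal reflects streptavidin binding to arrayed compounds as a control protein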
Streptavidin (Streptomyces avidinii), sequence (P22629 whole entry, looked up): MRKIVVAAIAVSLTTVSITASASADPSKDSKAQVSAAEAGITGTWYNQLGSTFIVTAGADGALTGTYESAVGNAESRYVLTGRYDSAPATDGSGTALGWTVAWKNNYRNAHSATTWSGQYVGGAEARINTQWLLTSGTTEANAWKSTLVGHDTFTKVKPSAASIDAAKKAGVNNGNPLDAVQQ

[7] = probe aInhba binding on compound microarray – biochemical, small-molecule microarray, 635/667 nm fluorescence, primary screen (AID 1148); conditions: higher = more signal;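 note: score merges 667nm spot fluorescence with signal-to-noise for antibody binding to printed compounds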
Torsin-1A (Homo sapiens) [8] = biological target: Torsin-1A (Homo sapiens) (UniProt O14656); experiment: TOR1A wild-type binding on microarray – cell lysate, small-molecule microarray, lysate, 635/667 nm, primary screen (AID 1149); conditions: COS7 hTOR1A-WT lysate, 635 nm fluorescence, higher = more signal
Torsin-1A (Homo sapiens), sequence (O14656 whole entry, looked up): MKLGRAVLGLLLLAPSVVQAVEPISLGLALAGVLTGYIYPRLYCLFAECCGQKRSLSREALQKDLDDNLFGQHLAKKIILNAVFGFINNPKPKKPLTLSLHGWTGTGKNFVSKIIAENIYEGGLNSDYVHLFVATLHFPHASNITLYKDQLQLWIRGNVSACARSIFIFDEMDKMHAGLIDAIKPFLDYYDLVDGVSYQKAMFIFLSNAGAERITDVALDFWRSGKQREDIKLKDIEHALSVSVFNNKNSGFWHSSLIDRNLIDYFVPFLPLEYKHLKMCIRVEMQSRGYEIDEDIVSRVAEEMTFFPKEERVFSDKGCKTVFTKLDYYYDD

Torsin-1A (Homo sapiens) [9] = biological target: Torsin-1A (Homo sapiens) (UniProt O14656); experiment: torsin A mutant lysate binding on microarrays – cell lysate, small-molecule microarray, COS7 lysate, 635/667 nm fluorescence, primary screen (AID 1150); conditions: COS7 hTOR1A mutant lysate, 635 nm fluorescence, higher = more signal;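 note: score pools 667 nm emission and signal to noise measuring lysate protein binding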
[10] = system: Sonic hedgehog protein (Shh); experiment: Sonic hedgehog microarray binding compounds – biochemical, small-molecule microarray, 635/667 nm fluorescence, primary screen (AID 1151); conditions: 635 nm fluorescence, higher = more signal;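 note: Shh protein binding to compounds spotted on small-molecule microarray slides; score combines spot fluorescence intensity with signal-to-noise across triplicate slides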
[11] = optical density shifts of acrAB sulA E. coli – strain DRC41, OD650, 48 h, E. coli filamentation inducer project, primary screen (AID 1152); conditions: higher = more signal, called active from +8 up or from −8 down;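 note: E. coli MC1000 strain DRC41 lacking acrAB efflux pump and sulA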
[12] = probe aLefty1 binding on compound microarray – biochemical, small-molecule microarray, 635/667 nm fluorescence, primary screen (AID 1153); conditions: higher = more signal;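 note: score merges spot fluorescence with signal-to-noise ratio from the scanned slide images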
[13] = plasmodial surface anion channel blockers, osmotic lysis – cell-based, P. falciparum Indochina, OD700, 1 h, primary screen (AID 1154); conditions: P. falciparum Indochina infected RBC osmotic lysis, higher = more signal, called active from +8 up or from −8 down
[14] = plasmodial surface anion channel blockers, osmotic lysis – cell-based, P. falciparum Indochina, OD700, 2 h, primary screen (AID 1155);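 note: lysis reports solute entry through the parasite surface anion channel PSAC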; conditions: P. falciparum Indochina infected erythrocytes, higher = more signal, called active from +8 up or from −8 down
[15] = changes in parasitized red cell lysis, either direction – P. falciparum Indochina, OD700, 3 h, PSAC antagonist project, primary screen (AID 1156); conditions: P. falciparum-infected erythrocytes, osmotic lysis, higher = more signal, called active from +8 up or from −8 down
[16] = plasmodial surface anion channel blockers, osmotic lysis – cell-based, P. falciparum Indochina, OD700, 18 h, primary screen (AID 1157); conditions: P. falciparum Indochina infected erythrocytes, osmotic lysis OD700, 18 h; higher = more signal, called active from +8 up or from −8 down
[17] = S6 kinase pathway phospho-S6 level changes – cell-based, A549, cytoblot, luminescence, serum-stimulated, primary screen (AID 1158); conditions: 5 h, higher = more signal;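 note: serum-stimulated A549 lung adenocarcinoma cells; signal is phosphorylated S6 detected by cytoblot immunostaining with HRP secondary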
[18] = biological target: NADPH oxidase 2 (Homo sapiens) (UniProt P04839); experiment: compounds shifting NOX2 Amplex Red fluorescence – cell-based, HEK293-NOX2, PMA-stimulated, NOX inhibitor project, primary screen (AID 1159); conditions: 45 min, higher = more signal, called active from +8 up or from −8 down; note: test concentration not given here
NADPH oxidase 2 (Homo sapiens), sequence (P04839 whole entry, looked up): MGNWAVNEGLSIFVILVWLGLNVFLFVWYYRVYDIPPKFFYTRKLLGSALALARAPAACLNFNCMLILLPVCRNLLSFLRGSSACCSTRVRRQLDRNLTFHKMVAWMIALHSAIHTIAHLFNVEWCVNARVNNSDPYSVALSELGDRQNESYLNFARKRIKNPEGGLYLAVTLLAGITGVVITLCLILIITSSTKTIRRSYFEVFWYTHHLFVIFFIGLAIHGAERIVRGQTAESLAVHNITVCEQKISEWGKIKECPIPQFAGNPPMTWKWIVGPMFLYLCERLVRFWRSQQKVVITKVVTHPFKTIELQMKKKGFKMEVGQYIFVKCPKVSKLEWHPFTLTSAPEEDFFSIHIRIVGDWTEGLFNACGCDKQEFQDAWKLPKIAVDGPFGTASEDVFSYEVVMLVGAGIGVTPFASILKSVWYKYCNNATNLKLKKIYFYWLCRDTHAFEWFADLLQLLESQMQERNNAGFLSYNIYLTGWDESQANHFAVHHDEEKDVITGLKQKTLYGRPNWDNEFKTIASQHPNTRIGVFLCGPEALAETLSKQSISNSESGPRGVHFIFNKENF

[19] = biological target: NADPH oxidase 4 (Homo sapiens) (UniProt Q9NPH5); experiment: compounds shifting NOX4 Amplex Red fluorescence – cell-based, HEK293-NOX4, tetracycline-induced, NOX inhibitor project, primary screen (AID 1160); conditions: HEK293-NOX4, Amplex Red H2O2 fluorescence, 45 min; higher = more signal, called active from +8 up or from −8 down
NADPH oxidase 4 (Homo sapiens), sequence (Q9NPH5 whole entry, looked up): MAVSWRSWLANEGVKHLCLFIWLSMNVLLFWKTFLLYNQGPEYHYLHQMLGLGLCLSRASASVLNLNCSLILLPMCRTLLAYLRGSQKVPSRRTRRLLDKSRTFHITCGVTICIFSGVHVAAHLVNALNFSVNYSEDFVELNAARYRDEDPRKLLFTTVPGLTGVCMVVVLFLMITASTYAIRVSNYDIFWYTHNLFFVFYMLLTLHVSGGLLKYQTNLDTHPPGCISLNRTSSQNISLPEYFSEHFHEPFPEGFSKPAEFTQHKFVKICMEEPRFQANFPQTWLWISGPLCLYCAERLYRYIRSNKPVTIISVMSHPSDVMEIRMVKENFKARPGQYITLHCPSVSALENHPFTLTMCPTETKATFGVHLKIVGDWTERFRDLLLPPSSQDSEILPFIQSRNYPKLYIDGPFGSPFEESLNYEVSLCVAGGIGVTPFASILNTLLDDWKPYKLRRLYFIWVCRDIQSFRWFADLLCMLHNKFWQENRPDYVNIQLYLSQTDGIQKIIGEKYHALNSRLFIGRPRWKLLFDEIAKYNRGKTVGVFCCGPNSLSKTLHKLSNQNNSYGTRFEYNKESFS

[20] = biological target: NADPH oxidase 5 (Homo sapiens) (UniProt Q96PH1); experiment: compounds shifting NOX5 Amplex Red fluorescence – cell-based, HEK293-NOX5, NOX inhibitor project, primary screen (AID 1161); conditions: HEK293-NOX5, ionomycin, 45 min, higher = more signal
NADPH oxidase 5 (Homo sapiens), sequence (Q96PH1 whole entry, looked up): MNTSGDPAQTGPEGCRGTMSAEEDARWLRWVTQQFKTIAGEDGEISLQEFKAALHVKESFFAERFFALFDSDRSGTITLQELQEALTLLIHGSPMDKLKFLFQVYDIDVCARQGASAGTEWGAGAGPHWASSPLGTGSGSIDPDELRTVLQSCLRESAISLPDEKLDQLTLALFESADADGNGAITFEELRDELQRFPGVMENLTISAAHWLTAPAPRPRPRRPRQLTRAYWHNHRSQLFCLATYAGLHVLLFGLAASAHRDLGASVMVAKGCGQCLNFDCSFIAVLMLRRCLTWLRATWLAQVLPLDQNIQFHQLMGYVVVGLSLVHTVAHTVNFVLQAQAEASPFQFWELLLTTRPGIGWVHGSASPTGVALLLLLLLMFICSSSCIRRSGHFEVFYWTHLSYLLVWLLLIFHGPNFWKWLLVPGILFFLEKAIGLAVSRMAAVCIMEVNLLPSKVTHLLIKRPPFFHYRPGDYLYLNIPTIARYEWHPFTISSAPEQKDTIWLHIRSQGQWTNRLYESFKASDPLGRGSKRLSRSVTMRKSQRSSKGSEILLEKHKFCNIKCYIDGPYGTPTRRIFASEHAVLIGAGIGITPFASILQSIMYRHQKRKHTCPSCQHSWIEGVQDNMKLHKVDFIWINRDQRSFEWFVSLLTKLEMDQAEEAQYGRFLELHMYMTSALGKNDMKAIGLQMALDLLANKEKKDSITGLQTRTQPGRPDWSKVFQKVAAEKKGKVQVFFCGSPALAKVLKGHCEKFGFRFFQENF

SMILES	composite z-score [1]	z-score [2]	z-score [3]	z-score [4]	z-score [5]	composite z-score [6]	composite z-score [7]	composite z-score (Torsin-1A (Homo sapiens) [8])	composite z-score (Torsin-1A (Homo sapiens) [9])	composite z-score [10]	z-score [11]	composite z-score [12]	z-score [13]	z-score [14]	z-score [15]	z-score [16]	z-score [17]	z-score [18]	z-score [19]	z-score [20]
CCCCN1CC=CC23O[C@@H]4C=CCOC(=O)[C@@H]4[C@H]2C(=O)N(CCCO)[C@@H]3C1=O (stereo not given in full)	-0.133	-1.98 (inactive)	-0.766 (inactive)	-0.757 (inactive)	1.47 (inactive)	-0.808	-0.23	0.222	-0.107	-0.512	0.915 (inactive)	-0.0075	-0.062 (inactive)	-0.921 (inactive)	0.836 (inactive)	-1.43 (inactive)	0.385	0.05 (inactive)	-0.101 (inactive)	-0.234
CCCCN1CC=CC23O[C@@H]4/C=C\CCC(C)OC(=O)C4[C@H]2C(=O)N(CCCCCCO)[C@@H]3C1=O (stereo not given in full)	0.0569	0.745 (inactive)	-0.72 (inactive)	0.61 (inactive)	-0.0292 (inactive)	-0.519	-0.239	1.08	2.16	-0.57	0.622 (inactive)	-0.145	0.548 (inactive)	0.31 (inactive)	0.573 (inactive)	0.454 (inactive)	1.81	1.2 (inactive)	0.112 (inactive)	2.3
C=C(CCCC)/C(=C/C[C@@H](OC(C)=O)c1ccc(CO)o1)c1cc(C(=O)OC)ccc1OC	0.259	0.0294 (inactive)	-0.504 (inactive)	3.68 (inactive)	2.34 (inactive)	0.498	-0.0405	0.436	0.371	2.15	-0.132 (inactive)	-0.0011	9.64 (active)	0.938 (inactive)	1.3 (inactive)	0.553 (inactive)	0.476	0.615 (inactive)	-0.832 (inactive)	-1.18
C=CCNC(=O)[C@@H]1[C@H]2C(=O)O[C@H](c3ccccc3)[C@H](c3ccccc3)N2[C@H](c2ccc(OCCO)cc2)[C@@]12C(=O)N(C(=O)OCCOC)c1ccc(C#CC3=CCCCC3)cc12	0.335	-2.81 (inactive)	0.576 (inactive)	0.2 (inactive)	0.886 (inactive)	0.902	0.104	0.694	0.823	1.46	-0.892 (inactive)	0.173	6.2 (inactive)	2.12 (inactive)	0.669 (inactive)	1.46 (inactive)	0.0846	1.13 (inactive)	-0.0729 (inactive)	1.69
COc1ccc([Si](C)(C)[C@H]2[C@H](CC(=O)N3Cc4ccccc4C[C@H]3CO)O[C@@]3(C(=O)N(Cc4cccc(N5CCCCC5=O)c4)c4ccccc43)[C@@H]2C)cc1	0.329	-3.48 (inactive)	-0.185 (inactive)	2.21 (inactive)	0.114 (inactive)	-0.0717	0.0422	0.849	0.431	2.15	-0.431 (inactive)	0.0391	3.41 (inactive)	0.966 (inactive)	0.357 (inactive)	0.549 (inactive)	1.83	-0.508 (inactive)	0.916 (inactive)	-0.169
CC(C)C(=C=CC[C@@H](O)c1ccccc1OCCO)C[C@@H](O)COCc1ccccc1	0.679	-5.62 (inactive)	0.173 (inactive)	18.5 (active)	-0.762 (inactive)	0.235	0.15	0.636	1.1	1.98	1.6 (inactive)	-0.103	6.77 (inactive)	2.19 (inactive)	-1.43 (inactive)	-0.119 (inactive)	0.86	0.0182 (inactive)	0.489 (inactive)	-1.52
COC(=O)[C@@]1(Cc2ccccc2)[C@H]2c3cc(C(=O)N4CCCC4)n(Cc4ccsc4Br)c3C[C@H]2CN1C(=O)c1ccccc1	0.38	-3.12 (inactive)	0.389 (inactive)	0.201 (inactive)	-0.813 (inactive)	1.21	0.407	0.147	0.894	-1.01	-1.82 (inactive)	0.451	7 (inactive)	1.07 (inactive)	1.04 (inactive)	1.03 (inactive)	-0.215	0.0188 (inactive)	0.707 (inactive)	-2.92
CN(C)CCCNC(=O)[C@@H]1c2ccccc2C(=O)N(CC23CC4CC(CC(C4)C2)C3)[C@H]1c1ccc(CO)cc1	0.528	-4.72 (inactive)	-0.465 (inactive)	-0.322 (inactive)	-0.0221 (inactive)	1.12	0.016	0.954	0.808	1.5	0.0377 (inactive)	-0.262	1.1 (inactive)	0.964 (inactive)	0.648 (inactive)	1.09 (inactive)	-0.245	-2.04 (inactive)	-0.633 (inactive)	-0.657
COC1(C)CN(Cc2ccccc2Br)[C@H](/C=C/c2ccccc2)[C@H](Cc2ccccc2)O1 (stereo not given in full)	-0.243	-0.391 (inactive)	-0.198 (inactive)	1.93 (inactive)	0.874 (inactive)	-0.332	-0.0719	-0.558	0.357	-0.191	1.16 (inactive)	-0.31	0.787 (inactive)	0.669 (inactive)	0.911 (inactive)	-0.0143 (inactive)	0.52	-0.112 (inactive)	0.76 (inactive)	-0.271
COCCOC(=O)N1C(=O)[C@@]2(c3ccccc31)[C@H](C(=O)N1CCN(c3ncccn3)CC1)[C@H]1C(=O)O[C@H](c3ccccc3)[C@H](c3ccccc3)N1[C@@H]2c1ccc(OCCO)cc1	0.561	-1.12 (inactive)	-0.236 (inactive)	1.3 (inactive)	-0.599 (inactive)	1.19	0.336	0.281	0.59	1.82	1.18 (inactive)	-0.244	16.4 (active)	3.96 (inactive)	0.779 (inactive)	1.24 (inactive)	0.242	0.351 (inactive)	0.798 (inactive)	0.55
CC(C)NC(=O)[C@@]1(C)c2ccccc2C(=O)N(C(C)C)[C@H]1c1ccc(CO)cc1	-0.79	0.0942 (inactive)	-0.272 (inactive)	0.0924 (inactive)	0.626 (inactive)	-1.35	-0.197	-3.17	-2.55	0.133	-0.508 (inactive)	-0.0699	1.21 (inactive)	0.547 (inactive)	0.702 (inactive)	0.255 (inactive)	0.0605	-0.0231 (inactive)	0.375 (inactive)	0.222
COc1ccc(NN2C(C(O)c3ccccn3)C=CC3C(=O)N(C4CCCCC4)C(=O)C32)cc1 (stereo not given)	0.483	-0.924 (inactive)	-1.43 (inactive)	-0.471 (inactive)	-0.119 (inactive)	1.37	0.0183	0.0607	0.542	-0.0244	0.29 (inactive)	0.267	3.45 (inactive)	0.539 (inactive)	0.34 (inactive)	0.536 (inactive)	-0.552	-0.973 (inactive)	-3.8 (inactive)	-2.33
CC(=O)n1cc(C(O)C2C=CC3C(=O)N(Cc4ccccc4)C(=O)C3N2n2cnnc2)c2ccccc21 (stereo not given)	0.363	0.276 (inactive)	1.3 (inactive)	0.631 (inactive)	-0.696 (inactive)	1.05	-0.152	-0.466	-0.0022	0.204	-1.32 (inactive)	-0.0867	8.09 (active)	2.31 (inactive)	0.927 (inactive)	1 (inactive)	-0.386	-0.0716 (inactive)	-0.738 (inactive)	-0.392
O=C1NCC(=O)N2[C@@H]1C[C@@H](C(=O)O)[C@H]2c1ccc(O)cc1	0.27	-0.286 (inactive)	-0.611 (inactive)	0.0084 (inactive)	0.622 (inactive)	0.237	0.0104	1.13	2.29	2.01	0.533 (inactive)	0.138	2.73 (inactive)	0.328 (inactive)	-3.02 (inactive)	-0.0173 (inactive)	-0.174	-1.92 (inactive)	-0.822 (inactive)	-1.29
CC(C)C(O)C1C=CC2C(=O)N(C)C(=O)C2N1N(c1ccccc1)c1ccccc1 (stereo not given)	-0.18	0.909 (inactive)	0.633 (inactive)	0.0535 (inactive)	-0.136 (inactive)	0.0226	-0.0332	-0.141	0.369	-1.28	-0.573 (inactive)	0.213	0.321 (inactive)	0.167 (inactive)	-0.255 (inactive)	1.05 (inactive)	-1.38	-0.71 (inactive)	-0.583 (inactive)	-0.828
C=CCN1C(=O)[C@@]2(O[C@@H](CCO)[C@H]([Si](C)(C)c3ccc(OC)cc3)[C@H]2C)c2cc(N3C(=O)c4ccccc4Oc4ccccc43)ccc21	0.485	-7.93 (inactive)	-1.4 (inactive)	18.4 (active)	-3.87 (inactive)	0.031	-0.102	-0.331	-0.0355	0.23	1.88 (inactive)	-0.147	24.4 (active)	8.39 (active)	0.332 (inactive)	2.07 (inactive)	0.502	-0.946 (inactive)	0.757 (inactive)	-0.54
COC(=O)[C@@]1(Cc2ccc(OC)cc2)[C@H]2c3cc(C(=O)N(C)C)n(Cc4ccccc4)c3C[C@H]2CN1C(=O)c1ccccc1	-0.0424	-3.07 (inactive)	-0.784 (inactive)	-0.764 (inactive)	0.592 (inactive)	0.707	0.0882	-0.0982	0.14	-1.21	-1.25 (inactive)	0.748	0.49 (inactive)	0.194 (inactive)	-1.39 (inactive)	0.594 (inactive)	0.686	-1.52 (inactive)	-1.09 (inactive)	2.49
